Laboratory results from PubChem BioAssay AID1117289 (Broad Institute, 2014).
Potency and affinity values are given separately. Records with an inconclusive call do not appear. Active and inactive are the calls of the source.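 The calls were made as follows: active = inhibitor whose fitted half-maximal dose is at most twice the top tested dose in every run; inconclusive = runs disagree, poor fit, or flat fit inhibiting 30 to 70%; inactive = every run inactive, flat, rising or too weak.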

molecular target: Endoplasmic reticulum aminopeptidase 2 (Homo sapiens) (UniProt Q6P179); experiment: inhibition of ERAP2 Arg-AMC cleavage – biochemical, plate reader, dry powder, set 2, selectivity assay for selective ERAP1 modulator project, dose response (AID 1117289); details: purified ERAP2, Arg-AMC hydrolysis fluorescence, 1 h; series mostly up to 50 µM; activity change, negative = inhibition: at the top concentration
Sequence (Q6P179 whole entry, looked up): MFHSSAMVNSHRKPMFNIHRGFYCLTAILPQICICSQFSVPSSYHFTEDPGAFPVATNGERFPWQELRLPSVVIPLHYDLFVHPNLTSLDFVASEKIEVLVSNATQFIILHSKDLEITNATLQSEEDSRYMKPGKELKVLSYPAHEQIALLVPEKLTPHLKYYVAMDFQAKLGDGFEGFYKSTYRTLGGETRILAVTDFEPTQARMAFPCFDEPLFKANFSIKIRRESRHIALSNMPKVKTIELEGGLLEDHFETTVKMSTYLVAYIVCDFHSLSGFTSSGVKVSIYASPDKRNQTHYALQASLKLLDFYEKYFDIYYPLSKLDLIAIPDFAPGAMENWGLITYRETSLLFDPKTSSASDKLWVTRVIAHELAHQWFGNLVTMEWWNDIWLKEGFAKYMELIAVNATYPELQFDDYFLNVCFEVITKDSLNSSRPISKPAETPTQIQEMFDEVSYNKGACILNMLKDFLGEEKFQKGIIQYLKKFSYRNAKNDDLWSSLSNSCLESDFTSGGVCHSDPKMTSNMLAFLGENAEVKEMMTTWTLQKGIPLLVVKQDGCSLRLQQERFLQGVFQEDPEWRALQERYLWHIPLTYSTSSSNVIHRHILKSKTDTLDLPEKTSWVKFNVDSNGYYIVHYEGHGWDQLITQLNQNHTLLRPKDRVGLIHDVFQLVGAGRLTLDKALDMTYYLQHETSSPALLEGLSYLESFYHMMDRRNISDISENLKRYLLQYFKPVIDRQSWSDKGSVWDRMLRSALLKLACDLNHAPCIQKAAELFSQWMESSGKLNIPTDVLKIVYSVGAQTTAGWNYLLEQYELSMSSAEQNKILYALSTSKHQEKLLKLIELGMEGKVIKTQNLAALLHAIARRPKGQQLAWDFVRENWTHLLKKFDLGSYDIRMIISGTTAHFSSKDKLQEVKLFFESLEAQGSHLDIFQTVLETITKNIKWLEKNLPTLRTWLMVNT

Activity change, negative = inhibition, inactive:
O=C(O)c1ccc(Cl)c(S(=O)(=O)Nc2cc(C(F)(F)F)ccc2N2CCCCC2)c1 -2.09%
COc1ccc(C(=O)O)cc1S(=O)(=O)Nc1cc(C)ccc1N1CCCCC1 19.8%
O=C(O)c1cccc(S(=O)(=O)Nc2cc(C(F)(F)F)ccc2N2CCCCC2)c1 19.5%
COc1ccc(C(=O)O)cc1S(=O)(=O)Nc1ccccc1N1CCCCC1 -9.84%
COc1ccc(C(=O)O)cc1S(=O)(=O)Nc1ccc(N2CCCCC2)cc1C(F)(F)F 21.9%
COc1ccc(C(=O)Nc2cccc(C(F)(F)F)c2)cc1S(=O)(=O)O 30%
Cc1ccc(S(=O)(=O)Nc2cc(C(F)(F)F)ccc2N2CCCCC2)cc1C(=O)O -23.1%
COc1ccc(C2=NN(c3ccc(C(=O)O)cc3)C(c3ccc(OC)c(OC)c3)C2)cc1 (centres undefined) 289% [at 6 µM]
COc1ccc(C(=O)O)cc1S(=O)(=O)Nc1cc(C(F)(F)F)ccc1N(C)C 33.6%
COc1ccc(C(=O)O)cc1S(=O)(=O)Nc1cccc(N2CCCCC2)c1C(F)(F)F 27.3%
COc1ccc(C(=O)O)cc1S(=O)(=O)Nc1cc(F)ccc1N1CCCCC1 13.2%
COc1ccc(C(=O)O)cc1S(=O)(=O)Nc1cc(C(F)(F)F)ccc1N1CCN(C)CC1 -3.47%
COc1ccc(C(=O)O)cc1S(=O)(=O)N(C)c1cc(C(F)(F)F)ccc1N1CCCCC1 2.48%
Cc1ccc(C(=O)O)cc1S(=O)(=O)Nc1cc(C(F)(F)F)ccc1N1CCCCC1 -10.5%
COc1ccc(C(=O)O)cc1S(=O)(=O)Nc1cc(C(F)(F)F)ccc1N1CCOCC1 25%
COc1ccc(C(=O)O)cc1S(=O)(=O)Nc1cc(C(F)(F)F)ccc1N1CCN(C(C)=O)CC1 31.4%
O=C(O)c1cc(F)cc(S(=O)(=O)Nc2cc(C(F)(F)F)ccc2N2CCCCC2)c1 -23.2%
COc1ccc(C(=O)O)cc1S(=O)(=O)N1CCN(c2ccc(C(F)(F)F)cc2N)CC1 25.1%

outcome, inactive:
COc1ccc(C(=O)O)cc1S(=O)(=O)Nc1cc(C(F)(F)F)ccc1N1CCCCC1
